Data: the supplement of paper PMC6555819

Tests used:
Assay in all cases: PBM binding z-score (relative to random genomic background probes); higher = stronger binding; sequences stand for … in GC…GCGATTGACAGCGTAGAATGAAGG
[1] = test system: FXR:RXRa (NR concentration 270 nM, RXRa partner concentration 90 nM)
Method in brief: (§1)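 Random background probes are the reference for binding z-scores. These scores derive from regression-normalized fluorescence on custom Agilent 4×180K protein-binding microarrays incubated 1 h with ligand-free nuclear receptor dimers. Binding was detected with antibodies against each partner (one per run).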

[2] = test system: LXRa:RXRa (NR concentration 270 nM, RXRa partner concentration 90 nM)
Method in brief: as §1

[3] = test system: LXRa homodimer (NR concentration 270 nM)
Method in brief: as §1

[4] = test system: LXRb:RXRa (NR concentration 270 nM, RXRa partner concentration 90 nM)
Method in brief: as §1

[5] = test system: LXRb homodimer (NR concentration 270 nM)
Method in brief: as §1

[6] = test system: PPARa:RXRa (NR concentration 270 nM, RXRa partner concentration 90 nM)
Method in brief: as §1

[7] = test system: PPARg:RXRa (NR concentration 180 nM, RXRa partner concentration 90 nM)
Method in brief: as §1

[8] = test system: PPARg:RXRa 270nM:90nM, anti-RXR (NR concentration 270 nM, RXRa partner concentration 90 nM)
Method in brief: as §1

[9] = test system: PPARg:RXRa 30nM:10nM, anti-RXR (NR concentration 30 nM, RXRa partner concentration 10 nM)
Method in brief: as §1

[10] = test system: PPARg:RXRa 90nM:30nM, anti-RXR (NR concentration 90 nM, RXRa partner concentration 30 nM)
Method in brief: as §1

[11] = test system: PPARg:RXRa DBDmut IVT, anti-RXR (DBD mutation: RXRa K156A/R161A, NR concentration 270 nM, RXRa partner concentration 90 nM)
Method in brief: as §1

[12] = test system: PPARg:RXRa IVT, anti-PPARg (NR concentration 270 nM, RXRa partner concentration 90 nM)
Method in brief: as §1

[13] = test system: PPARg DBDmut:RXRa IVT, anti-PPARg (DBD mutation: PPARg1 K132A/R137A, NR concentration 270 nM, RXRa partner concentration 90 nM)
Method in brief: as §1

[14] = test system: PPARg DBDmut IVT, anti-PPARg (DBD mutation: PPARg1 K132A/R137A, NR concentration 270 nM)
Method in brief: as §1

[15] = test system: PPARg homodimer (NR concentration 180 nM)
Method in brief: as §1

[16] = test system: PXR:RXRa (NR concentration 270 nM, RXRa partner concentration 90 nM)
Method in brief: as §1

[17] = test system: PXR homodimer (NR concentration 270 nM)
Method in brief: as §1

[18] = test system: RARa:RXR (NR concentration 270 nM, RXRa partner concentration 90 nM)
Method in brief: as §1

[19] = test system: RARa homodimer (NR concentration 270 nM)
Method in brief: as §1

[20] = test system: RARb:RXRa (NR concentration 270 nM, RXRa partner concentration 90 nM)
Method in brief: as §1

Row | Sequence | PBM binding z-score [1] | PBM binding z-score [2] | PBM binding z-score [3] | PBM binding z-score [4] | PBM binding z-score [5] | PBM binding z-score [6] | PBM binding z-score [7] | PBM binding z-score [8] | PBM binding z-score [9] | PBM binding z-score [10] | PBM binding z-score [11] | PBM binding z-score [12] | PBM binding z-score [13] | PBM binding z-score [14] | PBM binding z-score [15] | PBM binding z-score [16] | PBM binding z-score [17] | PBM binding z-score [18] | PBM binding z-score [19] | PBM binding z-score [20]
1 | CCTAGCAGGCCAATCTGGGTCACTCAAGGCTTGA | 1.5 | 1.42 | -0.498 | 0.851 | -1.04 | 3.1 | 1.69 | 2.6 | -0.232 | 1.52 | 4.72 | 5.12 | -1.06 | -0.836 | 0.786 | 0.995 | -0.679 | 1.17 | -0.672 | 1.58
2 | AGAATGAGGTTAAGACCAGGGAAACAGAATACAT | 2.32 | 1.88 | -0.015 | 1.61 | -0.233 | 3.48 | 2.1 | 2.15 | 0.945 | 1.71 | 2.74 | 2.42 | 1.4 | 1.16 | 0.773 | 1.03 | 0.319 | 1.92 | 0.687 | 1.85
3 | TCGACTAGGTTAGGGGCATTCAGAATGGCGTCGA | 0.141 | 0.372 | -0.304 | 0.803 | -0.322 | 1.38 | 1.35 | 2.49 | 1.74 | 2.17 | 2.47 | 1.86 | 0.0313 | -0.271 | 0.688 | 0.539 | -0.0457 | 0.602 | -0.239 | 1.26
4 | TCATATAGGTAAACAGGTGCAAGTCCGTAAGTTA | 0.886 | 1 | 0.433 | 1.02 | -0.121 | 1.65 | 1.1 | 2.53 | 3.85 | 3.12 | 4.3 | 2.74 | 0.88 | 1.48 | 1.13 | 1.33 | 0.685 | 1.34 | 1.57 | 0.765
5 | CCTAGTTGTTCAAGGTCACACACGCTATAGGTAC | 4.9 | 4.93 | 4.85 | 4.17 | 1.95 | 4.26 | 2.64 | 3.12 | 1.55 | 2.55 | 1.86 | 2.8 | 2.46 | 1.22 | 4.99 | 4.73 | 3.83 | 5 | 4.94 | 4.12
6 | TCTGCTAGGTCAGTTGGTCAGCTACCGAGCTGCC | 0.866 | 0.506 | -0.683 | -0.00907 | -0.0816 | 1.21 | 0.156 | 1.79 | 1.19 | 1.29 | 2.75 | 3.45 | 0.596 | 0.667 | -0.139 | 0.0735 | -0.891 | 0.438 | -0.931 | 3.14
7 | GCTATTAGTTGGAAGGGCAACCGAATGATTCTCG | -0.211 | -0.165 | 0.178 | -0.0403 | -0.253 | 0.0818 | 0.375 | 0.723 | -0.127 | 0.108 | -0.166 | -0.0839 | -0.592 | -0.456 | 0.324 | -0.247 | -0.0418 | -0.059 | 0.846 | 1.06
8 | CCTTACGGGTCACGAGGTTAGAGCACGACGAGCG | 6.98 | 4.06 | 0.353 | 3.58 | 0.0179 | 5.8 | 7.39 | 6.87 | 3.49 | 6.11 | 4.55 | 5.59 | 2.76 | 1.38 | 2.96 | 4.32 | -0.124 | 5.72 | 0.978 | 4.6
